Compounds with a hit are over-represented: about 4% of the library has one in this group of screens.
697 NFkB inh – lowers PMA/ionomycin-induced NF-kB signal in 697 B cells; 697 B-cell NF-kB luciferase reporter, 16 h; inhibition, % at 4 µM; 0.33% of 330,000 active; AID 435022; in the data active means inhibition above about 35%
Jurkat NFkB inh – lowers PMA/ionomycin-induced NF-kB signal in Jurkat cells | PMA/ionomycin-induced NF-kB luciferase reporter, luminescence | inhibition, % at 4 µM | 0.53% of 330,000 active | AID 435003; in the data active means inhibition above about 50%
Mdm2 MdmX PPI – human Mdm2/MdmX binding inhibition. 3% of 330,000 active. O15151+Q00987. inhibition, % at 8 µM. SaOS-2 split-luciferase Mdm2/MdmX complementation, luminescence;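 active means inhibition of at least 50% at 8 µM in the primary screen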
Target sequence (O15151 whole entry, looked up): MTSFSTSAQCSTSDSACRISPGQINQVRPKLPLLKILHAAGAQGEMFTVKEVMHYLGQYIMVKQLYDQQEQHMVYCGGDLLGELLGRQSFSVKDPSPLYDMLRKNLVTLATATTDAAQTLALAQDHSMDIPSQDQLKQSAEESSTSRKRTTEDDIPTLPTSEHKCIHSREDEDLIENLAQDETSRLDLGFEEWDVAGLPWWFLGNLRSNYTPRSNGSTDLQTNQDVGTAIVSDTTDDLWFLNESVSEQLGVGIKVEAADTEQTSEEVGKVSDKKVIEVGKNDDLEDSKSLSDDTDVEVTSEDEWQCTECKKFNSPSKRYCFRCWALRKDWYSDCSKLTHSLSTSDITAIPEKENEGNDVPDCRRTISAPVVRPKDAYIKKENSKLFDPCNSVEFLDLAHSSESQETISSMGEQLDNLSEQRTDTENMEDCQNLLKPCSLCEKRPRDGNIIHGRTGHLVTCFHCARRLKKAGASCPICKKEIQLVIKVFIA
Target sequence (Q00987 whole entry, looked up): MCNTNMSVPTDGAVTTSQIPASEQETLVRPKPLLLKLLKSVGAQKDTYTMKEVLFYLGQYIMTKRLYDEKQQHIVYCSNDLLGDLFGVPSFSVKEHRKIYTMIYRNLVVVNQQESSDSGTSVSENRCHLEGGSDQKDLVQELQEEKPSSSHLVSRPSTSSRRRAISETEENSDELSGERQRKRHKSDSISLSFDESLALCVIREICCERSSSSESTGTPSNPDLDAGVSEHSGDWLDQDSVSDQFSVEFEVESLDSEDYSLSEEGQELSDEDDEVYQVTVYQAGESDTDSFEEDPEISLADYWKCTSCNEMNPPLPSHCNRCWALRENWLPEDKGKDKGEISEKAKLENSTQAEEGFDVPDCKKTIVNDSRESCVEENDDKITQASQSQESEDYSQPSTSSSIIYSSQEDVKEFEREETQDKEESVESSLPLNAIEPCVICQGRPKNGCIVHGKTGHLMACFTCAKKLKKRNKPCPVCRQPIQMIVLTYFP
Gli-Sufu block – antagonists of Gli-Sufu signaling | Sufu-KO-LIGHT fibroblasts, Gli luciferase reporter luminescence | inhibition, % at 5 µM | 0.74% of 340,000 active | AID 588413;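 active means inhibition above about 55%, limit read from the data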;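 further: 0% = DMSO-treated cells and 100% = wells with medium but no cells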
Beta apoptosis – blocks beta cell apoptosis; INS-1E cytokine-induced death, ATP luminescence, 48 h; percent of positive-control rescue, neutral wells zero; AID 435005; 0.8% of 300,000 active; protection from apoptosis, % (concentration not given with the values);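 active means Every replicate reaches about 75%, or at least half do and their mean reaches it too, limit read from the data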;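 further: 0% = cytokine-treated negative control wells and 100% = positive control rescue; higher means more ATP so stronger rescue from cytokine killing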
Gli antag conf – confirmation of Gli-SUFU pathway antagonists; shares compounds with Gli-Sufu block; Sufu-KO-LIGHT cells, Gli luciferase reporter, luminescence; inhibition, % at 5 µM; 40% of 2,500 active;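 active means mean inhibition at 5 µM reaching about 45%, limit read from the data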;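 further: plate controls were DMSO-treated cells for no effect and wells lacking cells for full effect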
SufuKO cytotox – counter-screen for Gli-SUFU antagonists: cytotoxicity | shares compounds with Gli-Sufu block | Sufu-KO-LIGHT cells cytotoxicity, ATP luminescence | cytotoxicity, % at 5 µM | 32% of 2,500 active;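 active means mean cytotoxicity at 5 µM above about 25%, limit read from the data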;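 further: cells exposed to compound overnight for roughly 16 to 18 hours; plate controls were DMSO wells with cells for no effect and medium without cells for full effect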
Wnt3a cs – counter-screen for Gli-SUFU antagonists: Wnt3a reporter inhibition | AID 651995 | 20% of 2,500 active | shares compounds with Gli-Sufu block | inhibition, % at 6.25 µM | Wnt-LIGHT cells, Wnt3a-driven luciferase reporter, luminescence;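 active means mean inhibition above about 25%, limit read from the data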
* = called active by the depositor; nt = no result given.

SMILES | 697 NFkB inh | Jurkat NFkB inh | Mdm2 MdmX PPI | Gli-Sufu block | Beta apoptosis | Gli antag conf | SufuKO cytotox | Wnt3a cs
CC(C)[C@H]1COCCS(=O)(=O)N1Cc1ccccc1-c1cccc2c1oc1ccccc12 | 5 | nt | 33 | 93* | nt | 24 | 7 | -40
CCOc1ccc(-c2[nH]ncc2-c2ccccc2)c(O)c1 | -18 | -10 | 31 | 55* | nt | 21 | 21 | -20
CCN1C(=O)[C@H]2[C@@H](c3ccc(C)cc3)N3C(=O)N(c4ccc(C(F)(F)F)cc4)C(=O)[C@@]3(Cc3ccccc3)[C@H]2C1=O | 4 | -7 | 34 | 1 | 0 | nt | nt | nt
Cc1ccc(N2CC(C(=O)Nc3nc4ccc(S(C)(=O)=O)cc4s3)CC2=O)cc1C (centres undefined) | 8 | 5 | -7 | 51 | -9 | 19 | 13 | -43
NS(=O)(=O)c1ccc(CCNc2ncnc3sccc23)cc1 | 26 | 33 | 15 | 60* | 43 | 55* | 31* | 28*
CC(=O)Nc1ccc(Nc2nc(C)nc3c2oc2ccccc23)cc1 | -11 | -18 | 25 | 14 | 15 | nt | nt | nt
N/C(=N/O)c1ccccc1N1CCC(Cc2ccccc2)CC1 | 21 | -3 | 1 | 78* | 11 | 74* | 36* | -25
CCn1ccnc1CN1CCN(CCC(C)C)C(CCO)C1 (centres undefined) | 7 | 9 | 8 | -14 | -4 | nt | nt | nt
CC(C)c1ccc(NC(=O)N2CCOCC2)cc1 | -35 | -51 | 7 | 60* | nt | -11 | 4 | -55
COc1ccccc1N1CCN(/N=C/c2ccc(O)c(O)c2)CC1 | -63 | 34 | -3 | 55 | -17 | 25 | 1 | 18
Cc1ccc2[nH]c3c(N4CCc5ccccc5C4)ncnc3c2c1 | -22 | 34 | 39 | 73* | 101* | 77* | 38* | -22
CC1(c2nnc(-c3ccncc3)o2)CC(c2ccc(F)cc2)=NO1 (centres undefined) | -6 | 9 | 23 | 5 | nt | nt | nt | nt
O=C(Cn1nnc(-c2ccccc2)n1)c1ccccc1 | -5 | -16 | 0 | 57* | nt | -2 | 4 | 5
O=c1nc2ccccc2c(NS(=O)(=O)c2ccccc2)n1-c1ccccc1 | -5 | -14 | 6 | 83* | 6 | 27 | 15 | -15
CC(C)c1nnc(NC(=O)CS(=O)(=O)Cc2ccccc2)s1 | 10 | 8 | -6 | 10 | -6 | nt | nt | nt
COc1ccc(S(=O)(=O)Cc2ccc(C(=O)N3CCN(c4ccc(Cl)cc4)CC3)o2)cc1 | -8 | 16 | -14 | 52 | nt | 18 | 11 | -29
Cc1cc(NC(=O)C2CCN(S(=O)(=O)Cc3ccccc3)CC2)ccc1-n1cnnn1 | 15 | 10 | 27 | 60* | -3 | 28 | 12 | -36
COC(=O)c1cccc(C#CC(NP(=O)(c2ccccc2)c2ccccc2)c2ccccc2)c1 (centres undefined) | 19 | 1 | 30 | 7 | 11 | nt | nt | nt
CCNC(=O)C(=O)NCC(c1cccs1)S(=O)(=O)c1ccc(C)cc1 (centres undefined) | -21 | -3 | 4 | 52 | 0 | 12 | 6 | 0
O=C(C1=C[C@@H](c2csc3ccccc23)C[C@@H](OCc2ccc(CO)cc2)O1)N1CCN(Cc2ccccc2)CC1 | -20 | 9 | 33 | 8 | nt | nt | nt | nt
CCN1CCN(c2ncnc3c2cnn3-c2ccc(Cl)cc2)CC1 | -72 | -102 | -34 | -21 | 0 | nt | nt | nt
CSc1ncccc1C(=O)N1CCCC(Nc2ccc(C)c(C)c2)C1 (centres undefined) | -20 | 3 | 17 | -8 | -1 | nt | nt | nt
Cn1c(=O)c2ccccc2n(Cc2cccc(F)c2)c1=O | -50 | -19 | 1 | 54 | 4 | 27 | 3 | 0
Cc1ccc(C)c(N2CCN(c3nc4ccccc4c(=O)n3Cc3ccccc3)CC2)c1 | -4 | 8 | 28 | 55 | nt | 24 | 15 | -6

High-throughput results from PubChem BioAssay.
